Tested on: Vero E6 infected with SARS-CoV-2
Experiment: inhibition of SARS-CoV-2 cytopathic effect; higher = more antiviral protection, active = above 15
Details: 48 h

Measured: inhibition of SARS-CoV-2 cytopathic effect

Nc1nc(=O)c(Br)c(-c2ccccc2)[nH]1 [bropirimine]
inactive: 1 nM -2.33% | 8.33 nM 1.04% | 100 nM 1.75% | 833.33 nM -0.1% | 10000 nM -0.45%

NC1=N[C@@]2(c3cc(NC(=O)c4ccc(F)cn4)ccc3F)COC[C@H]2CS1
inactive: 1 nM -3.54% | 8.33 nM -0.32% | 100 nM -4.37% | 833.33 nM -2.3% | 10000 nM -4.47%

CCN(CC)CCOCCOC(=O)C(CC)(CC)c1ccccc1 [oxelaidin]
inactive: 1 nM -3.54% | 8.33 nM 0.15% | 100 nM 0.38% | 833.33 nM -0.56% | 10000 nM 0.38%

CC[C@@H](CO)NC(=O)[C@@H]1C=C2c3cccc4[nH]cc(c34)C[C@H]2N(C)C1 [methylergometrine]
inactive: 1 nM -0.77% | 8.33 nM 0.44% | 100 nM -0.17% | 833.33 nM 0.13% | 10000 nM 0%

O=C(Cc1ccc(-c2ccccc2)cc1)Nc1ccccn1 [difenpiramide]
inactive: 1 nM 2.42% | 8.33 nM 3.03% | 100 nM -1.56% | 833.33 nM 6.97% | 10000 nM 14.8%

CCOC(=O)c1ccc(OC(=O)CCCCCNC(=N)N)cc1 [gabexate]
inactive: 1 nM -0.03% | 8.33 nM -1.96% | 100 nM 1.38% | 833.33 nM 3.6% | 10000 nM 3.31%

OC(CCN1CCCCC1)(c1ccccc1)C1CC2C=CC1C2 (stereo not given) [biperiden]
inactive: 1 nM 0.1% | 8.33 nM -0.07% | 100 nM 0.23% | 833.33 nM -2.88% | 10000 nM -2%

CCOC(=O)C1=C(N)Oc2ccc(Br)cc2C1C(C#N)C(=O)OCC (stereo not given)
inactive: 1 nM -0.86% | 8.33 nM 0.28% | 100 nM 0.47% | 833.33 nM 0.895% | 10000 nM 2.46%

O=[N+]([O-])c1cccc2cn[nH]c12 [7-nitroindazole]
inactive: 1 nM -1.89% | 8.33 nM 1.76% | 100 nM 3.57% | 833.33 nM 4.56% | 10000 nM -1.2%

CCC1(c2ccccc2)C(=O)N(COC)C(=O)N(COC)C1=O [eterobarb]
inactive: 1 nM -0.71% | 8.33 nM 0.82% | 100 nM -1.29% | 833.33 nM -0.57% | 10000 nM 0.84%

Cc1ncc(C[n+]2csc(CCOP(=O)(O)OP(=O)(O)O)c2C)c(N)n1 [thiamine-pyrophosphate]
inactive: 1 nM 2.5% | 8.33 nM 1.37% | 100 nM -0.57% | 833.33 nM 2.37% | 10000 nM 0.01%

COc1ccc(C2CC(c3c(O)cc(C)oc3=O)=NCCS2)c(OC)c1 (stereo not given)
inactive: 1 nM 0.21% | 8.33 nM 3.01% | 100 nM -2.07% | 833.33 nM -0.81% | 10000 nM -8.62%

O=S(=O)(O)c1cc(O)ccc1O [etamsylate]
inactive: 1 nM 0.18% | 8.33 nM -1.16% | 100 nM -0.81% | 833.33 nM 0.23% | 10000 nM 1.8%

CN(C(=O)CCCOc1ccc2[nH]c(=O)ccc2c1)C1CCCCC1 [cilostamide]
inactive: 1 nM 0.62% | 8.33 nM 1.01% | 100 nM -0.1% | 833.33 nM 0.52% | 10000 nM -0.25%

Cn1c(=O)c2c(ncn2CC(O)CO)n(C)c1=O (stereo not given) [dyphylline]
inactive: 1 nM 1.96% | 8.33 nM -3.64% | 100 nM 0.25% | 833.33 nM 1.93% | 10000 nM -0.77%

O=c1nc2ccccc2c2n1CC(CN1CCN(c3ccccc3)CC1)N2 (stereo not given)
inactive: 1 nM 3.05% | 8.33 nM 5.11% | 100 nM 2.83% | 833.33 nM 4.08% | 10000 nM 5.46%

COc1cccc(-c2cc(NCc3ccc4c(c3)OCO4)nc(N)n2)c1
inactive: 1 nM 0.39% | 8.33 nM -1.05% | 100 nM 0.16% | 833.33 nM -2.75% | 10000 nM -1.99%

O=C(CC12CC3CC(CC(C3)C1)C2)Nc1cccc2nc(NCCNCCO)ccc12
inactive: 1 nM 3.46% | 8.33 nM 8.07% | 100 nM 0.57% | 833.33 nM 4.43% | 10000 nM 4.98%

Cc1c(NC(=O)c2cc3c(s2)CCCC3)cccc1-c1cn(C)c(=O)c(Nc2ccc(C3C(=O)N(C)CCN3C)cc2)n1 (stereo in doubt)
inactive: 1 nM 2.73% | 8.33 nM -3.85% | 100 nM 3.38% | 833.33 nM 3.72% | 10000 nM 7.34%

Reference: the supplement of paper PMC13380429
